Results reported in PubChem BioAssay AID1578 (Sanford-Burnham Center for Chemical Genomics, 2009).
In all, about 290,000 compounds went through this assay and about 3,000 (1%) were called active. No stated cut-off is given here; in the data, active means inhibition mostly above about 36% (no sharp cut-off); inactive means mostly below about 34%. The sample as a whole holds a higher share of actives than the screen did.

experiment: NOD1 signaling inhibitors, primary screen, cell-based, luminescence, uHTS (AID 1578); conditions: NOD1-driven NF-kB luciferase reporter cells, at 4 µM, hits give high values;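 further: HEK-293T reporter cells stimulated with the NOD1 agonist gamma-tri-DAP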

Row | Structure (SMILES) | inhibition
1 | O=C(COC(=O)Cc1ccc(Cl)cc1)Nc1c(F)cccc1F | -44% (inactive)
2 | NNC(=O)CCN1CCN(Cc2ccccc2)CC1 | 45.4% (active)
3 | Nc1ccc(-c2nc3ccc(N)cc3s2)cc1 | -7.4% (inactive)
4 | Cc1ccc(C2=C(O)c3ccccc3C(=O)C2=O)cc1 | -31.4% (inactive)
5 | Cc1cc(Cl)ccc1NC(=S)N1CCN(Cc2ccccc2)CC1 | -13.4% (inactive)
6 | O=C(Cn1cncn1)NCc1ccc(Cl)cc1 | 66.1% (active)
7 | O=C1NC(=S)S/C1=C\C=C\c1ccc([N+](=O)[O-])o1 | 39.6% (active)
8 | COc1ccc2[nH]c(C)cc(=O)c2c1 | -7.4% (inactive)
9 | O=c1oc2ccccc2cc1-c1cn(-c2ccccc2)c(=S)[nH]1 | 98.5% (active)
10 | CC(=O)Nc1ccc(S(=O)(=O)N2CCC(C(=O)NCCC(=O)Nc3ccccc3)CC2)cc1 | -17.6% (inactive)
11 | CCOC(=O)/C(C#N)=C\C1=C(N2CCOCC2)CC(C)(C)OC1 | -33.6% (inactive)
12 | Cc1cccc(C)c1NC(=O)CSc1nnc([C@@H]2CCCN2C(=O)OC(C)(C)C)o1 | -0.7% (inactive)
13 | Brc1ccc(N/N=C(/N=Nc2nn[nH]n2)c2ccccc2)cc1 | 63.8% (active)
14 | CCOc1ccc(NC(=O)CN(C)C(=O)CSC(C)C(=O)Nc2cc(C)on2)cc1OCC (centres undefined) | 44.5% (active)
15 | CCCC(=O)Nc1nc2nc(C)cc(=O)n2[nH]1 | -2.3% (inactive)
16 | Cc1ccc2c(c1)Oc1ccc(NC(=O)CCCl)cc1C(=O)N2 | 0.2% (inactive)
17 | O=S(=O)(NC1CC1)c1ccccc1 | -1% (inactive)
18 | CN(C)c1ccc(C2CC(=O)C=C(Nc3ccccc3N)C2)cc1 (centres undefined) | -11.3% (inactive)
19 | Cc1cccc(C)c1NC(=O)CCCSc1nnnn1C | -22.8% (inactive)
20 | CN1/C(=C/C(=O)CSc2ccccc2C(=O)O)C(C)(C)c2ccccc21 | 10.5% (inactive)
21 | COc1ccc(C2c3cc(OC)c(OC)cc3CCN2C(=O)c2ccccc2)cc1OC (centres undefined) | -31.9% (inactive)
22 | CCC(CC)c1nnc(NC(=O)c2cccc(S(=O)(=O)N3CCc4ccccc43)c2)s1 | 56.8% (inactive)
23 | COC(=O)Cc1csc(NC(=O)CSc2nnc3ccccn23)n1 | -22.5% (inactive)
24 | Cc1c(C)c2ccc(O)c(CN3CCN(C)CC3)c2oc1=O | 2% (inactive)

Row | Structure (SMILES) | inhibition
25 | CC(Oc1ccc(Cl)cc1Cl)c1nc(-c2ccc(NC(=O)c3ccco3)cc2)no1 (centres undefined) | -12.3% (inactive)
26 | Cc1nn(Cc2cccc(C(=O)Nn3cc([N+](=O)[O-])cn3)c2)c(C)c1[N+](=O)[O-] | 0.9% (inactive)
27 | O=C(O)c1ccc(NS(=O)(=O)c2cccc(S(=O)(=O)c3ccc(Cl)c(Cl)c3)c2)cc1 | -30.6% (inactive)
28 | Cc1ccc2nc3sc(C(=O)Nc4ccc(N5CCOCC5)cc4)c(N)c3cc2c1 | -21.9% (inactive)
29 | O=C(CCc1nc2ccccc2c(=O)[nH]1)Nc1ccc(F)cc1 | -23.2% (inactive)
30 | O=C(NCc1ccccc1)C1=C[C@H](c2csc3ccccc23)C[C@H](OCc2ccc(CO)cc2)O1 | -5.8% (inactive)
31 | Cc1ccc(CSC2=NCCN2C(=O)C(C)Oc2ccccc2)cc1 (centres undefined) | -38.3% (inactive)
32 | CC(C)C[C@H](NC(=O)N1CCn2c1nc1ccccc12)C(=O)N[C@@H](C(=O)O)c1ccccc1 | -6% (inactive)
33 | CCn1cc([N+](=O)[O-])c(C(=O)Nc2nc(-c3ccc(C)c(C)c3)c(C)s2)n1 | -63.4% (inactive)
34 | O=C(CCS(=O)(=O)c1ccccc1)Nc1nncs1 | 3.3% (inactive)
35 | CCn1c(SCC(=O)N/N=C/c2ccccc2OCC(=O)O)nnc1-c1ccccc1 | -7.7% (inactive)
36 | CCSc1nsc(NC(=O)Nc2cccc(OC)c2)n1 | 52.2% (inactive)
37 | Oc1c(Br)cc(Br)cc1C=Nc1cccnc1 | 67.4% (active)
38 | CSc1nc2sc(-c3ccccc3)cc2c(=O)n1N | -13.6% (inactive)
39 | C=CCN1C(=O)/C(=C2/C(=O)N(CC(=O)O)c3ccccc32)S/C1=N/c1nccs1 | -5.4% (inactive)
40 | O=C(NC12CC3CC(CC(C3)C1)C2)N1CCN(c2ccccc2)CC1 | -18% (inactive)
41 | Cc1ccc(NC(=O)C2CCC(CNC(=O)[C@@H]3Cc4ccccc4CN3)CC2)cc1 (some centres undefined) | -2.3% (inactive)
42 | CCCC(=O)C1=C(O)C(C(=O)OC)C(C)(C)CC1=NCCCCCC(=O)O (centres undefined) | -12.1% (inactive)
43 | Cc1cccc(Nc2ccc3nonc3c2[N+](=O)[O-])c1C | -9.3% (inactive)
44 | Cc1ccc(NC(=O)c2cc(-n3cnnc3)ccc2Cl)cc1 | -21.5% (inactive)
45 | Fc1ccc(-c2cnn3c(-c4cccs4)ccnc23)cc1 | -29% (inactive)
46 | Cc1ccc(S(=O)(=O)C(CCC(=O)c2ccc(Cl)cc2)C(N)=O)cc1 (centres undefined) | 9.7% (inactive)
47 | COc1ccccc1NS(=O)(=O)c1cc(NC(=O)c2ccc3ccccc3n2)ccc1Cl | -24.5% (inactive)
48 | CC(C)c1cccc(C(C)C)c1NC(=O)Cn1c(=O)cnc2ccccc21 | -9.4% (inactive)

Row | Structure (SMILES) | inhibition
49 | O=C(CN1CCCCC1)NNC(=O)c1cccc(Br)c1 | 5.1% (inactive)
50 | OCCC1CN(Cc2cccc(-c3ccco3)c2)CCN1Cc1ccsc1 (centres undefined) | -17.2% (inactive)
51 | CC(C)N1CCC(N2CCN(Cc3nc4ccccc4s3)CC2CCO)CC1 (centres undefined) | -1.8% (inactive)
52 | C=CCOc1ccc(Br)cc1/C=C1/SC(=Nc2ccc(C(=O)O)cc2)NC1=O | 40.4% (active)
53 | CCCCCn1c2c(c(=N)c3ccccc31)CCC2 | -13.6% (inactive)
54 | Nc1ccc(S(=O)(=O)Nc2nc3ccccc3o2)cc1 | -21.3% (inactive)
55 | Nc1ccc(-c2nc3ccccc3o2)cc1 | 5.8% (inactive)
56 | CC1=C(C(=O)OCc2ccc3c(c2)OCO3)C(c2cccc([N+](=O)[O-])c2)NC(=O)N1 (centres undefined) | 63.2% (active)
57 | O=C(COC(=O)CNC(=O)c1ccc(Cl)cc1)Nc1cccc(S(=O)(=O)N2CCCC2)c1 | 6.6% (inactive)
58 | Cc1ccsc1C(=O)NNC(=O)C1C2C=CC(C2)C1C(=O)O (centres undefined) | 72.2% (active)
59 | CCn1c(O)c(N=NC(=O)c2cccs2)c2ccccc21 | -38.2% (inactive)
60 | CN=C1SC(CC(=O)Nc2ccc(F)cc2F)C(=O)N1/N=C/c1ccc(OC(F)F)c(OC)c1 (centres undefined) | -35.2% (inactive)
61 | COc1ccc(C(=O)C(CN2CCCC2)c2ccccc2)cc1 (centres undefined) | 78.7% (active)
62 | CCOC(=O)C(=CNc1cc(C(F)(F)F)ccc1N1CCOCC1)C(=O)OCC | 4% (inactive)
63 | c1ccc(-c2ccccn2)nc1 | -28.9% (inactive)
64 | CCNc1ccc([N+](=O)[O-])cc1 | -1.6% (inactive)
65 | COc1ccc(-c2nc(-c3ccccn3)no2)cc1 | 99% (active)
66 | COCCCn1c(SCc2ccccc2)nc2cc(OC)c(OC)cc2c1=N | 5.9% (inactive)
67 | O=C(O)c1ccc(/C=C(\c2nc3ccccc3[nH]2)c2nc3ccccc3s2)cc1 | 4.6% (inactive)
68 | Cc1cc(C)n(NC(=S)NC2CCCC2)c(=O)c1C#N | -10.5% (inactive)
69 | C=CCn1c(SCc2nc3cc(C(F)(F)F)ccc3c(=O)[nH]2)nc2sc(CC)cc2c1=O | -9.3% (inactive)
70 | CC(C)(C)C(=O)NC(NC(=S)Nc1sc2c(c1C#N)CCCC2)C(Cl)(Cl)Cl (centres undefined) | 46.4% (inactive)
71 | CCCCN1C=CC(=C2N=c3cccc([N+](=O)[O-])c3=N2)C=C1 | 35.9% (inactive)
72 | C/C(=N\NC(=O)c1ccoc1C)c1ccc(Br)s1 | 15.3% (inactive)

Row | Structure (SMILES) | inhibition
73 | Nc1ccc(S(=O)(=O)Nc2nccc(/C=C/c3ccc(Cl)cc3)n2)cc1 | 22.2% (inactive)
74 | Cc1cccc(NC(=O)CSc2nccn2Cc2ccco2)c1C | -19.3% (inactive)
75 | COCC(=O)OC/C(O)=C(\C#N)c1nc2ccccc2[nH]1 | 66.5% (active)
76 | O=C(CNC(=O)Cn1ccc2ccccc2c1=O)NCCCN1CCN(c2cccc(Cl)c2)CC1 | 9.9% (inactive)
77 | CC(C)COP(=O)(c1ccc(N(C)C)cc1)C(O)c1ccc(N(C)C)cc1 (centres undefined) | 2.4% (inactive)
78 | Cc1ccc(CN2CCN(CCCn3cccn3)CC2CCO)cc1 (centres undefined) | -31% (inactive)
79 | CC(/C=C/c1ccccc1)=N/NC(=O)CNC(=O)c1ccc2c(c1)OCO2 | 5.3% (inactive)
80 | Cn1cccc1C(NC(=O)c1ccccc1)C(Cl)(Cl)Cl (centres undefined) | -0.5% (inactive)
81 | CCN1CCN(CC(=O)N/N=C/c2cc(Br)cs2)CC1 | 104% (active)
82 | Cc1cc(N/N=C/c2cccc([N+](=O)[O-])c2)nc(-n2nc(C)cc2C)n1 | -14.5% (inactive)
83 | Cn1nc(C(=O)NC2CCCN(Cc3ccccc3F)C2)c2ccccc2c1=O (centres undefined) | -20.9% (inactive)
84 | COc1ccccc1S(=O)(=O)Nc1cc(S(=O)(=O)N2CCCCC2)ccc1N1CCOCC1 | -35.7% (inactive)
85 | O=c1[nH]nc(SCCS(=O)(=O)c2ccc(F)cc2)n1-c1ccccc1 | -11.2% (inactive)
86 | Fc1cccc(Cl)c1CNC(c1ccccc1)c1ccccc1 | 9.2% (inactive)
87 | COc1ccc(N(CC(=O)NCc2ccco2)C(=O)CCC(=O)Nc2nccs2)c(OC)c1 | -20.5% (inactive)
88 | CCOC(=O)c1cnn(-c2nc(SC)nc3sc4c(c23)CCCC4)c1N | -0.3% (inactive)
89 | CCOC(=O)C1=C(CN2CCCCCC2)NC(=O)NC1c1ccc2c(c1)OCO2 (centres undefined) | -36.5% (inactive)
90 | C=C1CCC[C@]2(C)C[C@H]3OC(=O)C(CN4CCCCC4CO)[C@H]3CC12 (some centres undefined) | 80.3% (active)
91 | O=C1c2ccccc2-c2onc3ccc(Oc4ccccc4)c1c23 | 86.3% (active)
92 | COc1ccccc1CNC(=O)C1CCN(C(=O)c2sccc2-n2cccc2)CC1 | -18.4% (inactive)
93 | Cc1cccc(-c2noc(-c3ccc4c(c3)OCO4)n2)c1 | -27.9% (inactive)
94 | Cc1nc(-c2ccc(NC(=O)c3ccco3)cc2)cs1 | 54.6% (active)
